Source: the supplement of paper PMC3334620
Over roughly 33,000 sequences, “E-score (-0.5 to 0.5)” has its median near -0.0014; the highest 2% begin near 0.25. Many of the other results were omitted from the sample, so the highest values are more common in it than they were.

Target: T1, Cad1 (UniProt P24813)
T1 sequence: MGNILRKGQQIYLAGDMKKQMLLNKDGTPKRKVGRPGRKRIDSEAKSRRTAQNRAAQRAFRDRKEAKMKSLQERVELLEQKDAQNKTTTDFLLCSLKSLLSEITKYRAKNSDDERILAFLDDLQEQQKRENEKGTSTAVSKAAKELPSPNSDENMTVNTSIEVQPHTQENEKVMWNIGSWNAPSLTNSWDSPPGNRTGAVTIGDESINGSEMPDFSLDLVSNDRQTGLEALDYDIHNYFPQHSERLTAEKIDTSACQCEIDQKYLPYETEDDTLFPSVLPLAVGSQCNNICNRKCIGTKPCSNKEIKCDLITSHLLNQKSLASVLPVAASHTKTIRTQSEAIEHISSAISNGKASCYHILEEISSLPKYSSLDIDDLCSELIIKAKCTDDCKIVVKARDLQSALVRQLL
Assay: PBM E-score (8-mer binding enrichment) (E-score (-0.5 to 0.5)); higher = stronger / more preferred TF binding
Settings: protein concentration: 100 nM; construct: GST-full length
Protocol: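 Universal 'all 10-mer' protein binding microarrays (Agilent AMADID 015681) probed with GST-tagged S. cerevisiae TFs (full-length or DBD) made by in vitro transcription/translation (PURExpress), about 100-200 nM. Bound TF was detected with fluorescent anti-GST. Each ungapped 8-mer (which stands for itself and its reverse complement) is scored by the PBM enrichment score (E-score), a modified Wilcoxon-Mann-Whitney statistic from -0.5 to +0.5, computed with the Universal PBM Analysis Suite. Scale: above 0.35 generally sequence-specific binding.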

Sequence	PBM E-score
CCAATTGG	0.263
TAGTAACA	0.255
AGCTCGCA	0.0143
AATTATGA	0.297
CTTATTTA	-0.00667
AACTTATA	0.257
TGTCCGAA	0.266
CGTTAGCC	0.0683
AGCTAGCT	0.162
AGCCGTCG	0.219
AAATCGTC	0.0296
AATTTGCG	0.173
CCGGGTAG	0.00529
CGGAGGTA	-0.0635
CTAGTTGC	0.0214
CAGGGAAA	-0.054
ATTAATCC	0.161
AGTAATTA	0.283
GCCCTCCC	-0.19
CGCTAGCA	-0.0293
AGGAAGTC	-0.225
AAGCAGAG	-0.111
ATTCCGGA	0.254
CACCGTGG	-0.018
CTCGATTA	0.276

Sequence	PBM E-score
GCGATCGC	0.241
ATTAATAG	0.275
GAATTCCA	0.117
AATTTGTC	0.31
ATAACGGA	0.155
AAGTTGGG	-0.0322
AATCGCGA	0.196
GCTTCACA	-0.0729
ACGCATTG	-0.0523
AAAATTCT	-0.00425
GGTATCCA	0.135
ACGCATGC	0.283
AATGTAAA	0.193
GAATTCGC	-0.0565
GCAATTGA	0.118
AATCTCCC	-0.277
GGCGCTAA	-0.0255
GTGTGACA	0.0138
ATTACGTA	0.392
GTATTGCA	-0.0639
CTACCTGA	-0.0406
ACAAACAA	0.176
CTTGTACA	-0.0604
ACCCTCTA	-0.192
CAATTTTA	0.27

Sequence	PBM E-score
TACAGTAA	0.0528
GCTTTGCC	-0.183
GCCCTAAA	-0.269
CAACCGAA	0.168
AGTAGATC	-0.191
GTATAAGA	-0.0708
GATTAAGA	0.18
CGCGCGAA	0.175
CTTCATGA	0.207
AAGTAACG	-0.0002
AAAATATT	0.192
CGTCGACG	0.103
CCTTAGCC	-0.00184
CGTCGACC	0.118
CTAATCAG	0.227
GTAAGGAC	-0.19
AGAAATTC	0.13
CCAGGCGC	-0.0648
AACGAACA	0.269
GCTAATGA	-0.0534
ACGAATAA	-0.0279
CCGAACAA	0.107
GCTTATAA	0.235
ATAAATAC	0.252
AATCCGCG	0.13

Sequence	PBM E-score
GAAGCCAA	-0.183
ACGAAACA	0.192
AGGCAAAC	-0.106
GGGGATGA	-0.094
GTATAAAA	0.18
TCATATAA	-0.00059
CAGTAGTC	-0.207
CTAATCAC	0.326
CTTCACGC	0.26
ATTTTTAG	0.0211
CCCCTGCA	-0.246
AATTATGG	0.216
GAGGTGGC	-0.149
AGATTACG	0.252
CGCGCTAC	0.26
AGCACTAC	-0.0732
ATATAATC	0.0826
ATTTCCGA	0.0803
TCGCAGAA	-0.192
CTGTGACA	0.209
ATTCATCA	0.132
CAACCGCC	-0.23
TCATTAAA	0.265
AGCTCACG	-0.0493
CTATATTA	0.241

Sequence	PBM E-score
GAACAAAA	0.274
GGCATAAC	0.0911
ATGAATCA	0.0957
ATAAGCGA	0.287
AAAAGTAT	0.0548
AAAGCCTC	-0.186
CCATTCTC	-0.114
ACTTACAC	-0.0153
AACCAAAC	-0.102
GGTCCGAA	0.143
GCCATAAA	0.125
GTTTGAAA	0.113
GATATGGA	0.266
CTTACATA	0.278
AGGCCAAT	-0.0024
CGCTAGAG	-0.115
ACCATCTG	-0.0991
ATCAATTG	0.186
ACGAAAAA	-0.045
GACATTAA	0.124
ACCGATGG	-0.143
GATTAAAC	0.0432
GATCGCGC	0.118
CTGGCCAC	0.00652
AAAATTAA	0.209

Sequence	PBM E-score
AATTAGTC	0.346
ATAATTAA	0.323
ATTTTTAC	0.0299
ATTTCTCA	0.0134
ACTAGGAT	-0.0418
GCAAGAAC	0.0479
AAAAATTA	0.254
ATATTAAA	0.385
CGTACCAA	0.256
TGCAGAAA	0.114
ATTAATTA	0.263
GAACACTA	0.0513
AATTCGTA	0.0688
CGAGTGTA	-0.0885
ATTAGTGA	0.14
CATATTTC	0.0121
ATTTGTTC	0.265
CCAGTGCC	-0.0306
GCTAAGCC	-0.109
CATGGAAA	0.161
ATGGGGGC	-0.349
CCATTATC	0.0253
CCCCGCCC	0.114
ACTGGAGG	0.0173
CATATAAG	0.00934

Sequence	PBM E-score
GAATCGTA	0.0597
ACGGCGCT	-0.0736
CACACTCA	0.194
CAAGTGGA	-0.0832
CGCGTGAC	0.056
GGCCTTAC	-0.166
ACGAACAA	0.184
CTCCGCAG	0.00742
GTTGGAGA	-0.0985
ACATTTAG	-0.126
AGCTATCA	0.118
ATTCACGC	0.0118
CAAAGTAA	-0.00082
AGCAGCGG	-0.0904
AGAGCGTG	-0.0848
ATACTCTG	0.0457
GCAAAAGA	-0.0108
CTCCGGAC	0.00021
CCTCCAGA	-0.208
GCCGCGGA	-0.00234
CCAGCTGA	0.155
GGCGCAGA	0.00055
AATTATAA	0.276
GCTGACTA	0.335
GTAATCAA	0.253

Sequence	PBM E-score
CTAAGCAC	0.294
CTCGCGAG	0.279
ATTGAATC	-0.0423
AACTAATC	0.179
ACAATTAA	0.148
CCAGATGA	-0.131
ATTGCGCC	-0.061
CTTCGCGA	0.143
ATATTGTA	0.0624
CCGATCGA	0.0111
GCGCAGAA	0.262
ATGATATG	0.29
ACATACGA	0.117
CGCGATTA	0.187
GATTACAC	0.156
GATAATCA	0.169
ATCCGCCA	0.0883
GGCCGTTA	0.0668
GAACCGAC	0.105
ACGCAGGG	-0.155
AACGCTCA	-0.0578
AGGCAGAG	-0.0635
ATTGCGCG	0.307
ATACATAT	0.286
AAAAGCGC	0.0216

Sequence	PBM E-score
AGTAATTG	0.0751
ATCGTAAG	-0.0168
GCTCAGAC	-0.0381
TAACTCGA	0.275
CAGGTGCC	-0.0801
CCTCTGCG	-0.147
AAACGATA	0.128
CACGTCTG	0.134
TGATATAA	-0.0984
ACCCTCTC	-0.183
GATTAATA	0.354
ATAAGGGG	-0.0559
CTTATAAA	0.275
AGACCTAT	0.111
GACTGATC	-0.075
AATTCGGC	-0.0493
CCGTAATA	0.113
GGCGACCC	-0.332
AACATAAG	0.261
TAGCGCGA	0.211
ATTATCAA	0.297
ACGGGATC	-0.0506
CAACATAG	-0.073
AAAATGGG	-0.157
